Measurements: PubChem BioAssay AID1159580 (chemical genetic matrix, 2015)
The whole screen tested about 5,500 compounds, of which about 2,000 (36%) were called active. Inconclusive results (about 18%) are left out. Cut-off read from the data, not from the text of the source: active = normalized growth mostly below about 0.91 (no sharp cut-off); inconclusive = no clear call, values can overlap the other calls; inactive = mostly above about 0.92. The list shows a part of the results.

Test: chemical genetic growth profiling, strain panel (AID 1159580);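 note: tested at 20 µM; growth read once vehicle control cultures reached saturation at 30 °C; 1 = growth at the plate median or of vehicle wells; lower values mean less growth of the strain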
Conditions: growth OD

Measured: normalized growth

C[C@H]1[C@H]2CCC3C4CC=C5C[C@@H](N(C)C)CC[C@]5(C)C4CC[C@@]32CN1C (some centres not stated)
inactive: S. cerevisiae deletion strains, locus YJR075W, strain HOC1, active compounds read low 0.974 | S. cerevisiae deletion strains, locus YKL009W, strain mrt4, active compounds read low 0.985 | S. cerevisiae deletion strains, locus YKL068W, active compounds read low 0.989 | S. cerevisiae deletion strains, locus YKL085W, strain MDH1 (second series), active compounds read low 0.997 | S. cerevisiae deletion strains, locus YKL085W, strain MDH1, active compounds read low 0.997 | S. cerevisiae deletion strains, locus YKL160W, strain elf1, active compounds read low 0.995 | S. cerevisiae deletion strains, locus YKL190W, strain CNB1, active compounds read low 0.98 | S. cerevisiae deletion strains, locus YKR001C, strain vps1, active compounds read low 0.989 | S. cerevisiae deletion strains, locus YKR026C, strain gcn3, active compounds read low 0.99 | S. cerevisiae deletion strains, locus YKR091W, strain srl3, active compounds read low 0.995 | S. cerevisiae deletion strains, locus YLL001W, strain dnm1, active compounds read low 0.98 | S. cerevisiae deletion strains, locus YLL026W, active compounds read low 0.987 | S. cerevisiae deletion strains, locus YLL041C, strain sdh2, active compounds read low 1 | S. cerevisiae deletion strains, locus YLR027C, strain aat2, active compounds read low 0.996 | S. cerevisiae deletion strains, locus YLR039C, strain RIC1, active compounds read low 1.01 | S. cerevisiae deletion strains, locus YLR058C, strain SHM2, active compounds read low 0.98 | S. cerevisiae deletion strains, locus YLR102C, strain apc9, active compounds read low 0.992 | S. cerevisiae deletion strains, locus YLR113W, strain HOG1, active compounds read low 1.02 | S. cerevisiae deletion strains, locus YLR221C, strain rsa3, active compounds read low 0.997 | S. cerevisiae deletion strains, locus YLR258W, strain gsy2, active compounds read low 0.975 | S. cerevisiae deletion strains, locus YLR262C, strain YPT6 (second series), active compounds read low 1 | S. cerevisiae deletion strains, locus YLR262C, strain YPT6, active compounds read low 0.962 | S. cerevisiae deletion strains, locus YLR268W, strain sec22, active compounds read low 1.02 | S. cerevisiae deletion strains, locus YLR320W, strain mms22, active compounds read low 0.955 | S. cerevisiae deletion strains, locus YLR330W, strain CHS5, active compounds read low 0.992 | S. cerevisiae deletion strains, locus YLR342W, strain FKS1 (second series), active compounds read low 0.986 | S. cerevisiae deletion strains, locus YLR342W, strain FKS1, active compounds read low 0.991 | S. cerevisiae deletion strains, locus YLR357W, strain rsc2, active compounds read low 0.955 | S. cerevisiae deletion strains, locus YLR370C, strain arc18, active compounds read low 0.992 | S. cerevisiae deletion strains, locus YLR371W, strain rom2, active compounds read low 0.981 | S. cerevisiae deletion strains, locus YLR384C, strain iki3, active compounds read low 0.983 | S. cerevisiae deletion strains, locus YLR418C, strain cdc73, active compounds read low 0.937 | S. cerevisiae deletion strains, locus YML016C, strain PPZ1, active compounds read low 0.993 | S. cerevisiae deletion strains, locus YML032C, strain rad52, active compounds read low 0.94 | S. cerevisiae deletion strains, locus YML120C, strain ndi1, active compounds read low 1.01 | S. cerevisiae deletion strains, locus YML124C, strain tub3, active compounds read low 0.996 | S. cerevisiae deletion strains, locus YMR058W, strain fet3, active compounds read low 0.993 | S. cerevisiae deletion strains, locus YMR078C, strain ctf18, active compounds read low 0.988 | S. cerevisiae deletion strains, locus YMR125W, strain sto1, active compounds read low 0.947 | S. cerevisiae deletion strains, locus YMR129W, active compounds read low 0.997 | S. cerevisiae deletion strains, locus YMR205C, strain PFK2, active compounds read low 0.935 | S. cerevisiae deletion strains, locus YMR223W, strain ubp8, active compounds read low 0.972 | S. cerevisiae deletion strains, locus YMR231W, strain pep5, active compounds read low 0.994 | S. cerevisiae deletion strains, locus YMR263W, strain SAP30, active compounds read low 0.987 | S. cerevisiae deletion strains, locus YMR307W, strain GAS1, active compounds read low 0.874 | S. cerevisiae deletion strains, locus YNL067W, strain RPL9B, active compounds read low 0.978 | S. cerevisiae deletion strains, locus YNL071W, strain lat1, active compounds read low 0.987 | S. cerevisiae deletion strains, locus YNL128W, strain TEP1, active compounds read low 0.981 | S. cerevisiae deletion strains, locus YNL153C, strain GIM3, active compounds read low 0.982 | S. cerevisiae deletion strains, locus YNL183C, strain NPR1, active compounds read low 0.973 | S. cerevisiae deletion strains, locus YNL209W, strain ssb2, active compounds read low 1 | S. cerevisiae deletion strains, locus YNL233W, strain BNI4, active compounds read low 1 | S. cerevisiae deletion strains, locus YNL248C, strain rpa49, active compounds read low 0.991 | S. cerevisiae deletion strains, locus YNL250W, strain rad50, active compounds read low 0.965 | S. cerevisiae deletion strains, locus YNL271C, strain bni1, active compounds read low 0.988 | S. cerevisiae deletion strains, locus YNL298W, strain CLA4, active compounds read low 0.977 | S. cerevisiae deletion strains, locus YNL307C, strain MCK1, active compounds read low 0.988 | S. cerevisiae deletion strains, locus YNL322C, strain KRE1 (second series), active compounds read low 0.992 | S. cerevisiae deletion strains, locus YNL322C, strain KRE1, active compounds read low 0.994 | S. cerevisiae deletion strains, locus YNR049C, strain mso1, active compounds read low 0.997 | S. cerevisiae deletion strains, locus YNR052C, strain pop2, active compounds read low 0.978 | S. cerevisiae deletion strains, locus YOL006C, strain TOP1, active compounds read low 0.991 | S. cerevisiae deletion strains, locus YOL012C, strain htz1 0.864 | S. cerevisiae deletion strains, locus YOL147C, strain pex11, active compounds read low 0.991 | S. cerevisiae deletion strains, locus YOR001W, strain rrp6, active compounds read low 1.02 | S. cerevisiae deletion strains, locus YOR061W, strain CKA2, active compounds read low 0.96 | S. cerevisiae deletion strains, locus YOR069W, strain VPS5, active compounds read low 1 | S. cerevisiae deletion strains, locus YOR070C, strain gyp1, active compounds read low 0.993 | S. cerevisiae deletion strains, locus YOR080W, strain dia2, active compounds read low 0.978 | S. cerevisiae deletion strains, locus YOR083W, strain WHI5, active compounds read low 1 | S. cerevisiae deletion strains, locus YOR106W, strain vam3, active compounds read low 1 | S. cerevisiae deletion strains, locus YOR136W, strain idh2, active compounds read low 0.991 | S. cerevisiae deletion strains, locus YOR144C, strain elg1, active compounds read low 0.991 | S. cerevisiae deletion strains, locus YOR184W, strain ser1, active compounds read low 0.963 | S. cerevisiae deletion strains, locus YOR231W, strain MKK1, active compounds read low 1.01 | S. cerevisiae deletion strains, locus YOR265W, strain rbl2, active compounds read low 0.991 | S. cerevisiae deletion strains, locus YOR270C, strain vph1, active compounds read low 1 | S. cerevisiae deletion strains, locus YOR290C, strain snf2, active compounds read low 0.96 | S. cerevisiae deletion strains, locus YOR316C, strain cot1, active compounds read low 0.989 | S. cerevisiae deletion strains, locus YPL051W, strain arl3, active compounds read low 1 | S. cerevisiae deletion strains, locus YPL055C, strain LGE1, active compounds read low 0.952 | S. cerevisiae deletion strains, locus YPL078C, strain atp4, active compounds read low 1.01 | S. cerevisiae deletion strains, locus YPL106C, strain sse1, active compounds read low 0.977 | S. cerevisiae deletion strains, locus YPL240C, strain hsp82, active compounds read low 0.993 | S. cerevisiae deletion strains, locus YPL241C, strain CIN2, active compounds read low 0.994 | S. cerevisiae deletion strains, locus YPL256C, strain CLN2, active compounds read low 1.01 | S. cerevisiae deletion strains, locus YPR119W, strain clb2, active compounds read low 1.01 | S. cerevisiae deletion strains, locus YPR141C, strain kar3, active compounds read low 0.98 | S. cerevisiae deletion strains, locus YPR163C, strain tif3, active compounds read low 0.986 | S. cerevisiae deletion strains, locus YPR167C, strain met16, active compounds read low 0.987 | S. cerevisiae deletion strains, strain wtn01, active compounds read low 1.02 | S. cerevisiae strains, strain wild type, active compounds read low 0.981
